This passage reports growth results from PubChem BioAssay (NCI).

About 83,000 compounds went through this panel and 20% of them were active in at least one assay; those are over-represented in the sample as a whole.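 96-well plates, one dose, 48 hours. Percent growth reported; active if below 10.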 Unmarked numbers belong to inactive results. Active and inactive are the calls of the source.

Holding throughout (experiment): NCI-60 one-dose screen, 48 h (100 = growth as untreated, 0 = no growth, -100 = all killed)
What all share (details): 10 µM unless noted

The test system of test [1] is T-47D breast.
In test [2] the test system is BT-549 breast.
In test [3] the test system is MDA-MB-435 melanoma.
Test [4] has as its system SW-620 colon.
The test system of test [5] is HCT-116 colon.
Test [6] relates to HCC-2998 colon.
Test [7] has as its system KM12 colon.
Test [8] relates to MCF7 breast.

As to `CCN(c1ccc(Cl)cc1)c1nc(-c2ccc([N+](=O)[O-])cc2)cs1`, the growth in test [1] was 77.2%; in test [2], 115%; in test [3] it was 103%; in test [4], 91.7%; in test [5], 97.9%; in test [6], 98.7%. Moreover, the growth in test [7] is 93.2%.

Regarding `CCOC(=O)CSc1ncnc2c1c(-c1ccccc1)c(-c1ccccc1)n2-c1ccc(C)cc1`, the growth was 9.51% (active) in test [1]; 61.8% in test [2]; 74.2% in test [3]; 52.5% in test [8]; 53.5% in test [5]; 75.8% in test [6]. Also, the growth in test [7] is 50.2%.

On to `C/C(Nc1ccc(Cl)c(Cl)c1)=C1\CCOC1=O`, for which the growth is 86.6% in test [1]; 87.2% in test [2]; 82.5% in test [3]; 96.1% in test [8]; 80.7% in test [5]; 90.3% in test [6]. The growth in test [7] was 96.2%.

In the case of `COc1cc(CNC(=O)CCCC/C=C/C(C)C)ccc1OCc1nnc(Nc2ccc([N+](=O)[O-])cc2)o1`, the growth in test [1] is 48.6%; in test [2] it was 108%; in test [3], 71.9%; in test [8], 55.2%; in test [5], 24.6%; in test [6], 83.6%. The growth in test [7] is 71.6%.

`O=C1NCCC12CCN(c1c(Cl)cncc1-c1ccc(O)cc1)CC2`: the growth is 93.7% in test [1]; 114% in test [2]; 100% in test [3]; 95.4% in test [8]; 97.3% in test [5]; 120% in test [6]. Moreover, the growth in test [7] is 105%.

Consider `COC(=O)[C@H]1CCCN1C[C@@H](O)CN1C(=O)/C(=C\c2cc(OC)c(OC)c(OC)c2)c2ccccc21`, for which the growth is 86.7% in test [1]; 111% in test [2]; 96.5% in test [3]; 70.5% in test [8]; 92.8% in test [5]; 98.9% in test [7].

As for `CS(=O)(=O)C1=CN(CCO)C(=O)N2CCCN=C12`, the growth was 102% in test [1]; 102% in test [2]; 102% in test [3]; 104% in test [8]; 97% in test [5]; 98.6% in test [6]. Further, in test [7], the growth was 105%.

As to `O=c1oc2ccccc2cc1C1=NN=C(SCc2ccccc2)SC1`, the growth was 85.5% in test [1]; 102% in test [2]; 107% in test [3]; 94.3% in test [8]; 99.1% in test [5]; 109% in test [6]. For the same molecule, the growth in test [7] was 99.7%.

Consider `COc1ccc2c(O)c(/C=C3\N=Nc4ncccc43)oc2c1C[C@H]1CCNC[C@H]1F`, for which the growth in test [1] was 41.5%; in test [2], -54.6% (active); in test [3], 7.14% (active); in test [8], 2.59% (active); in test [5], -6.67% (active); in test [6], 0.205% (active). Also, in test [7], the growth is -17.4% (active).

For `CCOC(=O)c1nc(Nc2ccc(NC(=O)Nc3ccc(F)cc3)cc2)c2ccccc2n1`, the growth in test [1] is 99.2%; in test [2], 106%; in test [3] it was 101%; in test [8], 96.5%; in test [5] it was 101%; in test [7] it was 102%.

Consider `O=C(OCc1ccc2cccc(O)c2n1)N1CCN(C(=O)c2cc3cc(F)ccc3[nH]2)CC1`, for which the growth is -68.3% (active) in test [1]; -57.4% (active) in test [2]; -89.8% (active) in test [3]; -28% (active) in test [8]; -78.8% (active) in test [5]; -4.94% (active) in test [6]. Also, in test [7], the growth is -48.1% (active).

Turning to `COc1cc(-c2csc(NC(=O)c3cc(-n4cnc(C)c4)cc(C(F)(F)F)c3)n2)cc(OC)c1OC`, the growth was 23.5% in test [1]; 47.4% in test [2]; 74.8% in test [3]; 61.8% in test [8]; 40.4% in test [5]; 83.9% in test [6]. For the same molecule, the growth in test [7] was 56.4%.

As to `CCOC(=O)c1c(C)nc2c(c1N)CC(=O)N2Cc1cc(F)cc(Cl)c1`, the growth is 76.3% in test [1]; 96.3% in test [2]; 92% in test [3]; 84.9% in test [8]; 79.9% in test [5]; 113% in test [6]. In test [7], the growth was 97%.

Take `OB(O)c1cccc(-c2nc3ccc4[nH]ncc4c3c3c2CCCC3)c1`: the growth in test [1] is 66.6%; in test [2], 35.5%; in test [3], 45.3%; in test [8], 70.1%; in test [5], 25%; in test [6] it was 77.3%. The growth in test [7] was 36.1%.

Regarding `O=C1/C(=C/c2cccs2)SC(=S)N1CCCN1CCOCC1`, the growth in test [1] is 67.4%; in test [2] it was 102%; in test [3] it was 92.1%; in test [8], 73.8%; in test [5], 87.8%; in test [6], 112%. Besides, the growth in test [7] is 96.8%.

For `c1ccc(CNc2c3ccccc3nc3ccccc23)cc1`, the growth in test [1] was 37.7%; in test [2], 72.8%; in test [3], 42.8%; in test [8], 12%; in test [5], 8.4% (active); in test [6] it was 38.2%. The growth in test [7] was 30.5%.

As to `COc1ccc(-c2nc3c(c(-c4ccccc4)nn3-c3ccccc3)c(-c3ccc(N4CCN(C)CC4)cc3)c2C#N)cc1`, the growth in test [1] was 96.2%; in test [2], 90.6%; in test [3], 93.9%; in test [8] it was 81%; in test [5] it was 81.4%; in test [7], 95.6%.

As for `O=C(/C=C/c1cn(-c2ccccc2)nc1-c1ccc([N+](=O)[O-])cc1)c1ccc(Cl)cc1`, the growth is 31.4% in test [1]; 62.7% in test [2]; 59.5% in test [3]; 25.4% in test [8]; -12.6% (active) in test [5]; -22% (active) in test [6]. Further, the growth in test [7] is 41.8%.
